# Test results as given in PubChem BioAssay AID1835 (Johns Hopkins Ion Channel Center, 2009).
# Hit rate of the full screen: of about 2,400 compounds, about 750 (31%) were called active. Some of the results follow. Values without a mark were called inactive.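 How the source made its calls: active means median signal gain over dofetilide-blocked control wells reaching their mean plus 3 SD, so readout 1 at least 0; inactive means the rest.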
# Biological target: Voltage-gated inwardly rectifying potassium channel KCNH2 (Homo sapiens) (UniProt Q12809)
# Sequence (Q12809 whole entry, looked up): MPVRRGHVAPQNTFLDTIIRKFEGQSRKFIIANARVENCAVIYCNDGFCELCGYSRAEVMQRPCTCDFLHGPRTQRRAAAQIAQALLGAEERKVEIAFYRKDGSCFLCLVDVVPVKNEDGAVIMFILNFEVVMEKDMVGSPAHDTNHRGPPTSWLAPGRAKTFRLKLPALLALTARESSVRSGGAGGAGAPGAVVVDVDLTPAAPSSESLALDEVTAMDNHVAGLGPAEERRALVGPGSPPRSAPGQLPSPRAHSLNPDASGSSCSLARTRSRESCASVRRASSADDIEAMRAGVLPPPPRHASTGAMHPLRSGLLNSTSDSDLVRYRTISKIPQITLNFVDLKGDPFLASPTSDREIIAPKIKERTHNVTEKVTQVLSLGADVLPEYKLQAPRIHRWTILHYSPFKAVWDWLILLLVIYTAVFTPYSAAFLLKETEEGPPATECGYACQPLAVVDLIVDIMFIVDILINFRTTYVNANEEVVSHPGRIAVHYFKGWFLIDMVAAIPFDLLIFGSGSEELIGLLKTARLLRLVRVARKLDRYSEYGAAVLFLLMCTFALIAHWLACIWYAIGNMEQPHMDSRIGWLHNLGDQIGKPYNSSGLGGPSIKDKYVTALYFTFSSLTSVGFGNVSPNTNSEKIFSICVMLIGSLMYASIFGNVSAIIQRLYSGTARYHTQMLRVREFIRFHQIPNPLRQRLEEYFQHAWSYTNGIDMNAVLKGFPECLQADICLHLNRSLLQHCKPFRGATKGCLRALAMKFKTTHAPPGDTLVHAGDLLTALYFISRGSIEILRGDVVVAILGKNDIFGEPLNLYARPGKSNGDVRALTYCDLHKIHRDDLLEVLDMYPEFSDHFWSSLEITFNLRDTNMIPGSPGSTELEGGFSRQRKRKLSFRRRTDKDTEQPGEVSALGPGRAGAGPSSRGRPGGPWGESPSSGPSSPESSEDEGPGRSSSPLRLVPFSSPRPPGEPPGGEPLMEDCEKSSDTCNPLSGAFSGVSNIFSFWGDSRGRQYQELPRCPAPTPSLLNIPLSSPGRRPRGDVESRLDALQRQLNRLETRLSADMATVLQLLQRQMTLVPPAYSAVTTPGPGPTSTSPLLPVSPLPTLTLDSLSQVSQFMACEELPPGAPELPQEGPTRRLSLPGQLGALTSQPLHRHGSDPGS
# Experiment: hERG protection against dofetilide inhibition, confirmation, cell-based, thallium flux, duplicate retest, dofetilide IC70 (AID 1835)
# Conditions: hERG cell line, FluxOR thallium flux, dofetilide-blocked; at 10 µM; stronger effect = higher value
row,SMILES,"activity increase over dofetilide control, less the hit threshold"
1,COc1ccc(C(=O)NC(=S)N(C)C2CCCCC2)cc1,-2%
2,COc1ccc(N2CCN(C(=S)Nc3cccc(OC)c3)CC2)cc1,-11%
3,O=C(N/N=C/c1ccccn1)c1sc2ccccc2c1Cl,-27%
4,Cc1ccc(C2C(C#N)=C(N)OC3=C2C(=O)CC(C)(C)C3)s1 (stereo not given),-4%
5,Nc1ncnc(Oc2cccc3cccnc23)c1[N+](=O)[O-],-12%
6,C/C(=N\NC(=O)COc1ccc(C)cc1C(C)C)c1ccc(-n2ccnc2)cc1,6% (active)
7,O=C1CCN(S(=O)(=O)c2ccc(Cl)cc2)CCN1,-25%
8,CN(C)NC(=O)C(NC(=O)c1ccc(N)cc1)C12CC3CC(CC(C3)C1)C2 (stereo not given),-10%
9,O=C(NCCc1ccc(F)cc1)c1coc(=O)c(Br)c1,-17%
10,CCOc1ccc(-n2c(C)c(C(C)=O)c3cc(O)ccc32)cc1,-14%
11,COc1ccc(-c2c(C#N)c(SCC(=O)c3cc4ccccc4oc3=O)nc(C)c2C(=O)Nc2ccccc2)cc1,-13%
12,Oc1c(Br)cc(Br)cc1CNc1cccc2cccnc12,-19%
13,CN1N=C(C(=O)N2CCc3c([nH]c4ccccc34)C2c2c(F)cccc2Cl)CCC1=O (stereo not given),-13%
14,CS(=O)(=O)Nc1cccc(-c2cn3ccccc3n2)c1,-13%
15,Cc1ccc(C(=O)Nc2nc3ccccc3c(=O)s2)cc1,53% (active)
16,CC(=O)n1nc(-c2ccncc2)nc1SCC(=O)Nc1cccc(Cl)c1,-10%
17,CCC1SC2=NC(C)=C(C(=O)OC)C(c3ccc(C(=O)OC)cc3)N2C1=O (stereo not given),-1%
18,O=S(=O)(Nc1cccc(-n2cnnn2)c1)c1ccc(Cl)nc1,-11%

row,SMILES,"activity increase over dofetilide control, less the hit threshold"
1,S=c1nc(-c2ccccc2)[nH]n1-c1ccccc1,54% (active)
2,O=C(c1cccs1)N1CCN(C23CC4CC(CC(C4)C2)C3)CC1,-21%
3,CCOc1ccc2[nH]c(=O)c(CN(Cc3ccc(C)cc3)C(=O)N3CCCC3)cc2c1,-8%
4,O=C(N/N=C\c1coc2ccccc2c1=O)c1ccco1,-24%
5,CCC(c1nnc(SCC(=O)NCCc2ccc(Cl)cc2Cl)o1)N(C)C (stereo not given),-16%
6,CC(C)c1ccc2c(c1)c(SC(C)(C)C)c(CC(C)(C)C(=O)O)n2Cc1ccc(Cl)cc1,-9%
7,CCSc1nnc(NC(=O)Cn2cnc3c2c(=O)n(C)c(=O)n3C)s1,-22%
8,CSC(=S)N/N=C/c1ccc(Br)cc1,46% (active)
9,S=c1nc(-c2ccc(Br)cc2)[nH]c2ccccc12,50% (active)
10,CC1CCc2sc(-c3n[nH]c(=S)o3)cc2C1 (stereo not given),9% (active)
11,CCC1(C)Cc2c(sc3[nH]c(=S)n(Cc4ccccc4)c(=O)c23)CO1 (stereo not given),30% (active)
12,Cc1cc(S(=O)(=O)Nc2ccc(C(=O)N3CCN(C(=O)c4ccco4)CC3)cc2)ccc1F,-13%
13,Cc1cccc(C(=O)NC(=S)NNC(=O)c2ccc(Cl)cc2)c1,-10%
14,O=C(NC(=S)N1CCCC1)c1ccc(Cl)cc1,0%
15,CC(=O)N(C1=C(N)C(=O)c2ccccc2C1=O)C(C)C,-12%
16,Cc1ccc(NC(=S)NC(=O)c2cncc(Br)c2)cc1Cl,-13%
17,Cc1ccc(C(=O)Sc2cccccc2=O)cc1,8% (active)
